Unmarked numbers belong to inactive results. The source made the active and inactive calls.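 The calls were made as follows: active = mean inhibition over 43.08%, the solvent-only control mean plus 3 SD; inactive = the rest.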

Sequence of Nuclear receptor coactivator 3 (Homo sapiens) (Q9Y6Q9 whole entry, looked up, the tested form may be a part): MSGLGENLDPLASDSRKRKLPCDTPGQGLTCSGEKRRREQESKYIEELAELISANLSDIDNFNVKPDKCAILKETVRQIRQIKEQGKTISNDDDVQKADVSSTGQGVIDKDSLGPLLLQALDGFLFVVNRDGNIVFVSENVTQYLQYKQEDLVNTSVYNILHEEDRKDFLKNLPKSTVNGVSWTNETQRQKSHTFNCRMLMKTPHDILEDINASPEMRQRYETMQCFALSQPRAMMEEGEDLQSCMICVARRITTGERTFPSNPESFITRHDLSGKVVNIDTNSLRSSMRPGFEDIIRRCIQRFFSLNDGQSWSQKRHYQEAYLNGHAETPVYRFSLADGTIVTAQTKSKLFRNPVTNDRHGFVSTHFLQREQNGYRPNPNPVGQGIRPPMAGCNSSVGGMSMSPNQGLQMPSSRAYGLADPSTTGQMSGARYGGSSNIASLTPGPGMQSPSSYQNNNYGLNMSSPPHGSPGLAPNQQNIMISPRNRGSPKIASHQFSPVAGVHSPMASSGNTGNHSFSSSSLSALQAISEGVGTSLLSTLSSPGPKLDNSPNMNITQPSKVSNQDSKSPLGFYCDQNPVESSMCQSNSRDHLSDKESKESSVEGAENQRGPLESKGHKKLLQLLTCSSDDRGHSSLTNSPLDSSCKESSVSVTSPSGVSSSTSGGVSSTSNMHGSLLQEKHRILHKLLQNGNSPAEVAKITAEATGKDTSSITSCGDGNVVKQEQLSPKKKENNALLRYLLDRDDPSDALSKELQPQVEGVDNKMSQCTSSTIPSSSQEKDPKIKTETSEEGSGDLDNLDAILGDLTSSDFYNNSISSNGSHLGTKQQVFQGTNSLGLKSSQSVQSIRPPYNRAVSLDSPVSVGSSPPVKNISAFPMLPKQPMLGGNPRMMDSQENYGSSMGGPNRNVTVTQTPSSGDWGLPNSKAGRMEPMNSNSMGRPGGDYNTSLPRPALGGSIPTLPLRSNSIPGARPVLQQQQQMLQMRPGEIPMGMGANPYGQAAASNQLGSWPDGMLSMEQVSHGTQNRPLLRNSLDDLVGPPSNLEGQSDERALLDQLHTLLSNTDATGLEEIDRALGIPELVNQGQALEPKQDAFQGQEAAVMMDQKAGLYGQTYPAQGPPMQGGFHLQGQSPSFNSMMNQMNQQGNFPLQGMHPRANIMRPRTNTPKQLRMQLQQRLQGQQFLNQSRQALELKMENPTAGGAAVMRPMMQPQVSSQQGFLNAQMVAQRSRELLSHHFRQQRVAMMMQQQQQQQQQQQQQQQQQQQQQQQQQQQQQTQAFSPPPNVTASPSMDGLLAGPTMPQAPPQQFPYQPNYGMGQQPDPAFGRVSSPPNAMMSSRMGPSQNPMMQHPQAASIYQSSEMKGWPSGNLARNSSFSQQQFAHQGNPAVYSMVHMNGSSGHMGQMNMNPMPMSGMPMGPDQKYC

This assay concerns the target Nuclear receptor coactivator 3 (Homo sapiens) (UniProt Q9Y6Q9). Briefly: NCOA3 GAL4-fusion reporter inhibition – cell-based, luminescence, quadruplicate, confirmation (AID 588792).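 Also: 0% = DMSO treated cells and 100% = gossypol at 36 µM.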 The settings on record: HEK293 GAL4-SRC3 luciferase reporter, at 3.6 µM, active compounds read high.
As a reminder, the inhibition is how much of the control response was suppressed. Consider `N=c1c2c(-c3ccccc3)c(-c3ccccc3)n(Cc3ccco3)c2ncn1CCO`, for which the inhibition is 23.5%.
Take `CCCC(=O)NC(c1ccc(Cl)cc1)c1ccc2cccnc2c1O` (centres undefined): the inhibition was 31%.
The figure for `Cc1cc(C)cc(NS(=O)(=O)c2ccc3c(c2)c(=O)n(C)c(=O)n3C)c1` is 55.2% (active).
The figure for `COc1ccc(OC)c(Cc2cnc3nc(N)nc(N)c3c2C)c1` is 67% (active); for `COc1cccc(/C=N\NC(=O)c2ccc(Cn3cc(Br)c([N+](=O)[O-])n3)o2)c1O` it is 33%; for `NC1=C(Cl)C(=O)c2ccc(S(N)(=O)=O)cc2C1=O` it is 97.5% (active).
The result for `O=C(/C=C/c1cccs1)NC(=S)NNC(=O)c1ccccc1O` reads 76% (active).
Consider `CC(C)CC[n+]1ccccc1/C=C/c1ccc(N(C)C)cc1`, for which the inhibition is 60.5% (active).
The result for `CN(C)c1ncnc2c1nnn2C1OC(CO)C(O)C1O` (centres undefined) reads 82.7% (active).
Take `Cn1c2c(c(=O)n(C)c1=O)C(C(F)(F)F)(C(F)(F)F)N=C(c1ccc(Cl)cc1)N2`: the inhibition was 77.8% (active).
On to `CCC(C)N(CC(=O)Nc1cccc(C)c1C)C(=O)CCl` (centres undefined), for which the inhibition was 80% (active).
Take `COc1ccc(Cn2c(-c3ccc(C)cc3)c[n+]3ccccc23)cc1`: the inhibition was 35.9%.
As to `CCN1CCN(/C=N/c2nc3c(s2)CCCC3)CC1`, the inhibition was 19.2%.
In the case of `Cc1ccc(O)c(N=Nc2nccs2)c1`, the inhibition is 65.3% (active).
In the case of `Cc1cc(C(C)(C)C)cc(C)c1C[n+]1ccc2ccccc2c1`, the inhibition is 41.4%.
As for `CN(C)c1ccc(C=c2c3ccccc3n3c2c2c([n+]3C)CCCC2)cc1`, the inhibition was 75.3% (active).
Consider `CN(C(=O)OC(C)(C)C)c1ccc(-c2nc3ccccc3s2)cc1`, for which the inhibition was 87.1% (active).
The result for `CC(NNC(=S)N1CCN(c2ccccn2)CC1)c1nccc2ccccc12` (centres undefined) reads 61.5% (active).
The result for `Cc1ccc(S(=O)(=O)N(C)C)cc1NC(=O)c1cncc(Br)c1` reads 22.1%; that for `CCN1/C(=C/C(C)=C/c2sc3ccccc3[n+]2CC)Sc2ccccc21`, 80.9% (active).
The figure for `CCOc1ccccc1O[C@H](c1ccccc1)[C@H]1CNCCO1` is 3.48%; for `CN1OC[C@@H]2CN[C@H](c3ccc(-c4cc5ccccc5o4)cc3)C[C@@H]21` it is 83.3% (active); for `CN(C)c1ccc(C=c2c3ccccc3n3c2cc(-c2ccccc2)[n+]3C)cc1` it is 65.7% (active).
For the molecule `CCCCCCCCCCn1ccc(=N)cc1`, the inhibition was 70.1% (active).

These data come from PubChem BioAssay.
